Experiment: qHTS profiling of the MIPE4 collection as inhibitors of Plasmodium falciparum (3D7) proliferation (AID 743344);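 also: scaled between DMSO vehicle wells and 0.29 µM artemisinin as full inhibition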
Details: P. falciparum 3D7 in erythrocytes, SYBR Green DNA fluorescence, 72 h; at 28.5 µM unless noted
Excerpt: Plasmodium falciparum is a virulent malarial parasite that kills 1-2 million people worldwide each year. Transmitted by mosquitoes, the sporozoite form of the parasite enters the blood stream to infect hepatocytes, where they become merozoites that infect red blood cells (erythrocytes). Within erythrocytes, merozoites begin a […] cycle of growth and division, after which the parasite is released to infect new red blood cells. Gametocytes, which form within erythrocytes as well, circulate in the bloodstream and are ingested by the mosquito, thereby completing the life cycle. To profile malarial isolates for differential chemical responses and to identify inhibitors of malarial growth, an assay that measures P. falciparum growth and replication within erythrocytes was employed. This assay uses a DNA binding fluorescent dye (SYBR Green) to detect parasite DNA following cell lysis. Because mature erythrocytes lack DNA, only Plasmodium-derived DNA is detected.
The SYBR Green viability assay was adapted from a method described previously (Plouffe et al., 2008). For screening 3 ul culture medium was dispensed into 1536 well black clear bottom plates (Aurora Biotechnologies) using a Multidrop Combi (Thermo Fisher Scientific Inc.), 23 nL compounds in DMSO were added by a pin tool (Kalypsys), and 5 ul of erythrocytes infected with P. falciparum (0.3% parasitemia, 2.5% hematocrit final concentration) were added. The plates were incubated at 37 C in a humidified incubator in 5% CO2 for 72 h, and 2 ul lysis buffer (20 mM Tris HCl, 10 mM EDTA, 0.16% saponin, 1.6% triton X, 10X SYBR Green I supplied as 10,000X […] by Invitrogen) was added to each well. The plates were mixed for 25 sec with gentle shaking and incubated overnight at room temperature in the dark. The following morning, fluorescence intensity at 485(14) nm excitation and 535(25) nm emission wavelengths was measured on an EnVision (Perkin Elmer) plate reader. Plate reads were normalized relative to the control inhibitor (0.29 uM artemisinin) and vehicle (DMSO) wells present on each plate and then corrected by an algorithm using vehicle-only control plates at the beginning and end of the compound plate stack.

Going from `CC1=C(C(=O)OC(C)C)C(c2cccc([N+](=O)[O-])c2)C(C(=O)OC2CN(C(c3ccccc3)c3ccccc3)C2)=C(N)N1` (stereo unspecified) to `COc1ccc(CN2CCN(C(c3ccc(F)cc3)c3ccc(F)cc3)CC2)c(OC)c1OC`, the parasite growth, % of DMSO control falls from 6.8% to 4.59%.

Compared with `COc1cccc(CCc2ccccc2OCC(CN(C)C)OC(=O)CCC(=O)O)c1` (stereo unspecified), `Cc1cccc(C)c1NC(=O)CN1CCN(CCCC(c2ccc(F)cc2)c2ccc(F)cc2)CC1` is higher in parasite growth, % of DMSO control: 7.32% for the first, 13.4% for the second.

`CC[C@@H](CO)NCCN[C@@H](CC)CO` gave a parasite growth, % of DMSO control of 98.8%.

Molecule `CN1CCN(CCCN2c3ccccc3Sc3ccc(S(=O)(=O)N(C)C)cc32)CC1` has a parasite growth, % of DMSO control of 63.5% [at 9.64 µM].

Reference: PubChem BioAssay (NCATS)
